{"source": "the OligoGym collection", "data": [{"molecular_target": "FPGS", "experiment": "pooled miR-30 sensor sort-seq; sequence = guide strand", "details": "shRNA", "values": [{"sequence": "TAGAGGACATGAGATCTGCTGG", "sensor-assay potency score (higher = more potent)": -0.333}, {"sequence": "TGTCTGAGGGTCACCCCGCTGG", "sensor-assay potency score (higher = more potent)": -0.513}, {"sequence": "TTGGTCTGCGTTGCCTGTGGAT", "sensor-assay potency score (higher = more potent)": -1.06}, {"sequence": "TTGCCTGTGGATGACACCTCTG", "sensor-assay potency score (higher = more potent)": -0.989}, {"sequence": "ATTGATGCGGATCCGCTCCCGA", "sensor-assay potency score (higher = more potent)": -1.01}, {"sequence": "TTCCGTGAAGGCACAGGTGGAG", "sensor-assay potency score (higher = more potent)": 0.0376}, {"sequence": "TTCTGTTGGTCTGCGTTGCCTG", "sensor-assay potency score (higher = more potent)": -0.416}, {"sequence": "TCCTTGGTCTCCTCCAGCCGGT", "sensor-assay potency score (higher = more potent)": -1.92}, {"sequence": "ATACATTCCGTGAAGGCACAGG", "sensor-assay potency score (higher = more potent)": 0.476}, {"sequence": "TTCAGGTTGGAGCACAGTGAAG", "sensor-assay potency score (higher = more potent)": -1.98}, {"sequence": "TGAAGTTCTGTTGGTCTGCGTT", "sensor-assay potency score (higher = more potent)": -0.752}, {"sequence": "TCGGAGGATACATTCCGTGAAG", "sensor-assay potency score (higher = more potent)": -1.5}, {"sequence": "TTCCTGATGATGTTGGTGCAGT", "sensor-assay potency score (higher = more potent)": -0.727}, {"sequence": "TTCTCTTGGAGGAAGACGTGGA", "sensor-assay potency score (higher = more potent)": 0.047}, {"sequence": "TATAGAGGACATGAGATCTGCT", "sensor-assay potency score (higher = more potent)": 0.932}, {"sequence": "TCACTGTGAAGTTCTGTTGGTC", "sensor-assay potency score (higher = more potent)": 0.188}, {"sequence": "TTCACCTGCTCCAGGTAGCCGG", "sensor-assay potency score (higher = more potent)": -1.54}, {"sequence": "TCTTCGTCCAGGTGGTTCCAGT", "sensor-assay potency score (higher = more potent)": -0.895}, {"sequence": "TGCCTGTGGATGACACCTCTGT", "sensor-assay potency score (higher = more potent)": -0.547}, {"sequence": "TAGCATTGAAGAGCAAGACTCG", "sensor-assay potency score (higher = more potent)": -0.404}, {"sequence": "TTGATGCGGATCCGCTCCCGAA", "sensor-assay potency score (higher = more potent)": -1.62}, {"sequence": "TGAAGAGCAAGACTCGAACCTC", "sensor-assay potency score (higher = more potent)": -0.155}, {"sequence": "TCTGTTGGTCTGCGTTGCCTGT", "sensor-assay potency score (higher = more potent)": -0.767}]}, {"molecular_target": "FPGT-TNNI3K", "experiment": "pooled miR-30 sensor sort-seq; sequence = guide strand", "details": "shRNA", "values": [{"sequence": "TTACATTTACATCAGCACCAAA", "sensor-assay potency score (higher = more potent)": -1.01}, {"sequence": "TTTGACTAGGTCAATGCTCTTG", "sensor-assay potency score (higher = more potent)": -0.0852}, {"sequence": "TTGACTAGGTCAATGCTCTTGC", "sensor-assay potency score (higher = more potent)": 0.745}, {"sequence": "TTAATTTAGACTGCAAATCAAG", "sensor-assay potency score (higher = more potent)": -1.11}, {"sequence": "TAACATATGATTCACTGACTTT", "sensor-assay potency score (higher = more potent)": -0.697}, {"sequence": "TTTTATTTCTGCATCGTCCTTT", "sensor-assay potency score (higher = more potent)": 0.923}, {"sequence": "TTCTTTTTCCTTGATCTGCAGG", "sensor-assay potency score (higher = more potent)": -0.729}, {"sequence": "TTGAGCATTCACATCTGCTTTG", "sensor-assay potency score (higher = more potent)": -0.576}, {"sequence": "TATCTTGAGCATTCACATCTGC", "sensor-assay potency score (higher = more potent)": 0.666}, {"sequence": "TTTATTTCTGCATCGTCCTTTA", "sensor-assay potency score (higher = more potent)": -0.351}]}, {"molecular_target": "FRMD4B", "experiment": "pooled miR-30 sensor sort-seq; sequence = guide strand", "details": "shRNA", "values": [{"sequence": "TAGAAGTTTGGGCTGAACCAGC", "sensor-assay potency score (higher = more potent)": -0.701}, {"sequence": "TTTCTTTGCAGCTTCCACCAGC", "sensor-assay potency score (higher = more potent)": -0.481}, {"sequence": "TTCCATTGGAATAACTTCCGAG", "sensor-assay potency score (higher = more potent)": 0.389}, {"sequence": "TAAACTGCCATTACTTGCCATG", "sensor-assay potency score (higher = more potent)": -1.04}, {"sequence": "TTGAAGTAGAAACATTCTGTTT", "sensor-assay potency score (higher = more potent)": -1.02}, {"sequence": "TTTGCTTTGCTTCCGGTCCAAG", "sensor-assay potency score (higher = more potent)": -1.02}, {"sequence": "TAGACATTGCCATAGCAGCTGG", "sensor-assay potency score (higher = more potent)": -0.855}]}]}
